# beta cell repl: induces beta-cell replication in MIN6 cells; MIN6 cells proliferation, ATPlite luminescence, 48 h; cells starved in 0.2% serum; 100% = growth in 10% serum; proliferation, % at 10 µM; actives 0.29% (n = 330,000); AID 2380;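 active = compounds whose signal lies at least 3.5 SD above the mean of all wells on their plate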;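 note: 0% = DMSO-treated cells in low-serum medium and 100% = 10% serum control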
# SMARCA2 act: SMARCA2 function activation, primary screen; MG213 cells, MMTV-luciferase reporter, dexamethasone, overnight; AID 652017; actives 1% (n = 370,000); activation, % at 9.1 µM; in the data active = activation above about 7.8%;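 note: 0% = vehicle wells and 100% = reference activator wells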
# Exocytosis inh: lytic granule exocytosis inhibition; TALL-104 LAMP-1 surface exposure, flow cytometry; cells stimulated with thapsigargin and PMA; inhibition, % at 10 µM; actives 0.66% (n = 360,000);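 active = inhibition above about 55%, limit read from the data; inconclusive = no clear call, values can overlap the other calls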
# ALR inh: human ALR oxidase inhibition via reduced H2O2 | P55789 | purified ALR, DTT oxidation, H2O2 HRP-luminol luminescence | inhibition, % (concentration not given with the values) | actives 3.8% (n = 290,000) | AID 485317;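 active = mean replicate inhibition above about 79%, with every replicate also reaching it, limit read from the data; inconclusive = only one of the two criteria met; inactive = mean below limit and not every replicate reaching it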
# Target sequence (P55789 whole entry, looked up): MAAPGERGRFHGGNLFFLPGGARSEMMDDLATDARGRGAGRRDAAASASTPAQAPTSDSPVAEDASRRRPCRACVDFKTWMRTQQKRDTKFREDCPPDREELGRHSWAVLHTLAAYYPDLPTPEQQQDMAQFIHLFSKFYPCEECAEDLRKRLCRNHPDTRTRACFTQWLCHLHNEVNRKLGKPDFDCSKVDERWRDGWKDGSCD
# PfM18AAP inh: PfM18AAP enzyme inhibition; recombinant PfM18AAP, H-Glu-NHMec fluorogenic cleavage; inhibition, % at 7.35 µM; actives 1.2% (n = 290,000); AID 1822;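 active = inhibition above the campaign mean inhibition over all tested compounds plus 3 SD, cut at about 28% in these data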;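 note: 0% = plate median of test compound wells and 100% = 2 mM ZnCl2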
# JMJD2C inh: inhibitors of human GASC-1 (JMJD2C) demethylase; Q9H3R0; GST-JMJD2C(1-420) H3K9me3 demethylation, DELFIA europium; inhibition, % at 2.35 µM; actives 0.069% (n = 330,000);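 active = more than half of a compound's replicate wells show inhibition beyond 50%, single wells judged on their own value; inconclusive = some, but no more than half, of replicates pass 50% inhibition; inactive = no replicate passes 50% inhibition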;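 note: signal counts dimethyl H3K9 product captured on neutravidin plate; 0% = median of DMSO wells and 100% = 0.3 times that DMSO median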
# Target sequence (Q9H3R0 1-420 limits assumed): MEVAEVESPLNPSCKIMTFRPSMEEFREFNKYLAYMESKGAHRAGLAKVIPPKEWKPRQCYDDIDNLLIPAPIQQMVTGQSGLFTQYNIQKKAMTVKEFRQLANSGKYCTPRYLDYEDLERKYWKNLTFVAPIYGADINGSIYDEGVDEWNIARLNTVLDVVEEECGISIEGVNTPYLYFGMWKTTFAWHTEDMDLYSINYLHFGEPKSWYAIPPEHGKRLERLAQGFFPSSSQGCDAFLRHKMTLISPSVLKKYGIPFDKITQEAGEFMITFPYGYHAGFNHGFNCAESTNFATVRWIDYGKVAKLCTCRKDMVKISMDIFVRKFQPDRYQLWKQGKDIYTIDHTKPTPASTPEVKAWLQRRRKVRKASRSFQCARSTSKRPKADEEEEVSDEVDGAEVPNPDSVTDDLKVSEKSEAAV
# The depositor's hits bear a star; ? = inconclusive; / = no result shown. A selection: hits, their analogues and other compounds. The true share with any hit is near 5.4%.
SMILES,beta cell repl,SMARCA2 act,Exocytosis inh,ALR inh,PfM18AAP inh,JMJD2C inh
COc1ccc(C(=O)Nc2nc3ccccc3[nH]2)cc1,-4,-4,-7,-9,2,-13
O=C(CN1CCCCC1)Nc1ccc(S(=O)(=O)N2CCCCCC2)cc1,-3,-1,2,-18,-3,13
O=[N+]([O-])c1cccc(-c2cn3nc(-c4ccccc4)c(-c4ccccc4)nc3n2)c1,-4,-6,3,-1,6,-1
Cc1cccc(CSC2=NCCN2C(=O)c2ccc(S(=O)(=O)N(C)C)cc2)c1,2,-3,-1,14,-7,-2
COc1ccc(Cc2nc3ccccc3n2CC(=O)N/N=C/c2ccc(O)cc2)cc1OC,-3,2,-1,100*,-6,-23
C[C@H]1COc2cccc(N3CCSCC3)c2S(=O)(=O)N1C,/,-2,/,/,/,/
C[C@@H]1ON(C)[C@H]2C[C@H]3c4[nH]c5c(-c6ccc7c(c6)OCO7)cccc5c4CCN3C(=O)[C@@H]12,/,1,/,/,/,/
C[C@H](O)[C@@H]1CN2CCc3c([nH]c4ccccc34)[C@@H]2C[C@@H]1N(C)CC1CCCCC1,/,-3,/,/,/,/
CCN1CCN(c2nc(Nc3cccc(OC)c3)nc(N)c2[N+](=O)[O-])CC1,2,0,-4,/,2,-21
COCCNC(=S)N(C)[C@H]1C[C@H]2c3[nH]c4ccccc4c3CCN2C(=O)[C@H]1[C@H](C)O,/,-4,/,/,/,/
CC(=O)Oc1ccc(-c2cc3ccccc3oc2=O)cc1,-1,1,-16,-3,/,0
COc1cccc(NC(=O)n2ccc3ccc(-c4ccc5ccn(C(=O)Nc6cccc(OC)c6)c5c4)cc32)c1,/,-3,/,/,/,/
S=C(NCCc1ccccn1)Nc1ccccc1Cl,-2,8,41,94*,-4,6
O=C(Nc1ccccc1)C(=O)Nc1ccccn1,-2,8.0*,3,-5,10,6
S=c1[nH]nc(COc2ccccc2)n1/N=C/c1ccc(Br)s1,-4,-2,0,95*,13,-7
Cc1ccc(C)c(N2CCN(C(=O)C3CCCN(S(=O)(=O)c4cnc[nH]4)C3)CC2)c1 (configuration not stated),-4,-2,-6,97*,-1,7
COc1ccc(C=CC(=O)c2ccc(OC)c(OC)c2)cc1O,/,6,-10,/,/,/
CCOc1ccc(-n2c(SCC(=O)Nc3ccc(S(=O)(=O)Nc4nccs4)cc3)nnc2-c2ccccc2)cc1,/,4,/,/,/,/
COc1cc(/C=C/C(=O)OCC(=O)Nc2ccc3c(c2)OCCO3)ccc1O,1,0,1,81*,2,7
Cc1ccc(/C=N/Nc2nnc(Cc3ccccc3)c(=O)[nH]2)o1,3,-2,0,-3,4,1
COc1ccc(CCNC(=O)CSc2nc(O)cc(=O)[nH]2)cc1OC,-3,1,0,95*,1,15
O=S(=O)(Nc1cccc2ccccc12)c1cccs1,2,-1,4,16,1,1
Cc1ccc(S(=O)(=O)NCCc2nnc3ccc(SCC(=O)Nc4nc(C)cs4)nn23)cc1,-1,2,-2,98*,-2,2
Cc1c(N=Cc2ccccn2)c(=O)n(-c2ccccc2)n1C,0,0,-1,98*,-8,-1
COc1ccc(C)cc1NC(=O)CSCc1ccccc1C,0,-2,-5,10,-2,-27
SMILES,beta cell repl,SMARCA2 act,Exocytosis inh,ALR inh,PfM18AAP inh,JMJD2C inh
O=C(CSc1nnc(CNC(=O)c2ccc(F)cc2)o1)Nc1nccs1,-3,-1,0,69,30*,1
C#CCOCCOCCOCCNc1nc(N2CCN(C(=O)CCCCCCCCCCNC(=O)[C@H](CCCCN)n3cc(C)nn3)CC2)nc(N2CCN(C(=O)CCCCCCCCCCNC(=O)[C@@H]([C@H](C)O)n3cc(C)nn3)CC2)n1,-8,/,-1,-5,/,/
O=C(CSc1nnnn1-c1ccccc1)Nc1ccc(N2CCOCC2)cc1,-2,-1,-3,8,4,12
O=C(CCC(=O)Nc1ccc(F)cc1)N/N=C/c1ccc(O)cc1,0,0,-20,99*,0,20
CC1(C(=O)Nc2ccc3c(c2)OCCO3)CSCC(=O)N1C1CC1 (configuration not stated),/,-1,-3,/,/,/
COc1cc(/C=N/NC(=O)Nc2ccccc2)ccc1OC(C)=O,0,4,11,-2,-8,1
Cc1sc2nc(COC(=O)CNC(=O)c3ccccc3Cl)[nH]c(=O)c2c1C,/,-2,/,/,/,/
CCN1CCCC1CNC(=O)CSCc1nc(-c2ccccc2C)oc1C (configuration not stated),-1,-2,-1,100*,0,-7
O=[N+]([O-])c1cc(-c2ncccn2)c([N+](=O)[O-])s1,-6,-5,78*,98*,-49,1
Cc1ccc2c(c1)c1c(n2CC(O)CNC2CCCC2)CCCC1 (configuration not stated),-6,-6,15,89*,4,2
CCCCOc1nc(N2CCOCC2)nc(C)c1[N+](=O)[O-],0,-2,3,0,-1,5
CC(OC(=O)c1ccc(NC(=O)CC#N)cc1)C(=O)NCCC1=CCCCC1 (configuration not stated),-1,0,-4,98*,/,-5
Nc1ccccc1O,-5,/,3,-40,/,11
N#CCC(=O)Nc1ccc(C(=O)NCc2cccc(Cl)c2)cc1,-3,-1,1,98*,-1,3
O=C(NC1CCN(C(=O)N2c3ccccc3Sc3ccccc32)CC1)c1ccccc1Cl,-4,-4,5,2,6,3
Cc1oc(-c2ccccc2Cl)nc1CS(=O)CC(=O)N1CCN(c2ccccc2)CC1 (configuration not stated),0,-5,1,99*,5,-12
Cc1sc2c3ccsc3ccc2[n+]1C,-7,3,56*,56,30*,/
Cc1ccccc1S(=O)(=O)N(C)C[C@H]1OCc2cnnn2CCCC(=O)N([C@H](C)CO)C[C@@H]1C,/,-4,/,/,/,/
NC(=O)c1nsc(C(=O)N(Cc2ccco2)C(C(=O)NCc2ccc(F)cc2)c2ccc(O)cc2)c1N (configuration not stated),1,-2,32,4,-2,-4

# High-throughput results as filed in PubChem.
